The record followed here is PubChem BioAssay AID1851 (National Center for Advancing Translational Sciences (NCATS), 2009).

In all, about 16,000 compounds went through this assay and about 4,000 (25%) were called active. About 26% were inconclusive and are not listed. The call rests on the fitted dose curve; in most records, active means well fitted curve in the direction sought with a large enough effect; inconclusive means small, poorly fitted or top-dose-only effect, or effect the other way; inactive means no such curve, though single readings can be large or run the other way. Not all results are given here.
On the % scale 0 is the no-effect control and ±100 the full control effect.

The target of this assay is Cytochrome P450 2C9 (Homo sapiens) (UniProt P11712). Nature of the assay: Cytochrome panel assay with activity outcomes. To be noted: recombinant CYP, pro-luciferin dealkylation, luminescence, p450-cyp2c9; series mostly up to 57.1 µM; activity, negative = inhibition: at the top concentration.
Sequence of Cytochrome P450 2C9 (Homo sapiens) (P11712 whole entry, looked up): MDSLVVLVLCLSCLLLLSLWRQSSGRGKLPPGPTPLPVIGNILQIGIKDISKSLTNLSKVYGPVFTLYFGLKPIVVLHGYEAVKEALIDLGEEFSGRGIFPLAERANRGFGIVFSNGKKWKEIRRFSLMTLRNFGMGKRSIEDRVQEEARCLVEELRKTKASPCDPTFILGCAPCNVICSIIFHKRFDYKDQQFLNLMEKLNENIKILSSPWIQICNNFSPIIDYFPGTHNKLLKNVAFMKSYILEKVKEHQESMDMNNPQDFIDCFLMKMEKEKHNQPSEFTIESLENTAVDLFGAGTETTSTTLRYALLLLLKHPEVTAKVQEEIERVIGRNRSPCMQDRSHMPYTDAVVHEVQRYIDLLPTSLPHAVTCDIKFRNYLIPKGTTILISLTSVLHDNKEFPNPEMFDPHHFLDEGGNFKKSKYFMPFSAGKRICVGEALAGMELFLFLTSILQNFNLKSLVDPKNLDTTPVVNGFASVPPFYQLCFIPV
With `Cc1ccc(C(=O)N/N=C/c2ccc([N+](=O)[O-])s2)cc1`, the “activity, negative = inhibition” value was -24.8% (inactive). For the molecule `COc1cccc(Cn2c(=O)c(-c3ccccc3)nc3cnc(OC)nc32)c1`, the AC50 is 12.6 µM (active). As to `COc1cccc(C2=NOC(C(=O)NCCN3CCOCC3)C2)c1` (configuration not stated), the “activity, negative = inhibition” value was -23.4% (inactive). Regarding `Fc1ccc2c(c1)C(c1ccncc1)=NNC(c1ccc(Cl)cc1)=N2`, the AC50 is 0.282 µM (active).

As for `COC(=O)c1ccc(Oc2nc(N(C)C)nc(N3CCOCC3)n2)cc1`, the “activity, negative = inhibition” value was -44.5% (inactive).

In the case of `COc1cc(/C=N/Nc2snc(SC)c2C#N)cc(OC)c1OC`, the AC50 was 4.47 µM (active). Take `Cc1ccc(OCC(=O)NNC(=O)c2cccnc2)cc1`: the “activity, negative = inhibition” value is 0.128% (inactive). Consider `O=C(O)c1nn(-c2ccc(Cl)cc2)c2c1C(=O)c1ccccc1C2=O`, for which the activity, negative = inhibition was -5.15% [at 11.4 µM] (inactive). Consider `CCCOc1ccc(/C=C/C(=O)Nc2ccc([N+](=O)[O-])cc2C)cc1OC`, for which the “activity, negative = inhibition” value was 3.29% (inactive).

In the case of `C#C[C@]1(O)CC[C@@H]2[C@H]3CCC4=CCCC[C@@H]4[C@@H]3CC[C@@]21C`, the AC50 is 10 µM (active). In the case of `CN(Cc1ccco1)c1ncnc2ccc(-c3cccnc3)cc12`, the activity, negative = inhibition is -16.8% [at 2.29 µM] (inactive). As to `CC(=O)NCCNc1ccnc(-c2ccccc2C)n1`, the activity, negative = inhibition is 7.25% [at 2.29 µM] (inactive). Still for that read-out and setting: for `CN(C)C[C@H]1CCC2=C(C1=O)C(c1ccc(Cl)c(Cl)c1)C1=C(CC[C@H](CN(C)C)C1=O)O2` the value was -1.08% [at 11.4 µM] (inactive); for `COc1ccc2c(c1)c(CC(=O)O)c(C)n2C(=O)c1ccc(Cl)cc1`, 6.09% (inactive). Turning to `C(=N\n1cnnc1)/c1cccn1-c1ccccc1`, the AC50 was 5.01 µM (active). Consider `CO/N=C(\C)CCN1CCCc2nc(C)c(C)cc21`, for which the activity, negative = inhibition was -0.836% [at 11.4 µM] (inactive). Consider `O=c1ccc(NS(=O)(=O)c2ccccc2)cn1Cc1ccc(Cl)c(Cl)c1`, for which the AC50 is 2.51 µM (active). Regarding `CN(Cc1ccco1)c1ncncc1-c1ccoc1`, the activity, negative = inhibition is -8.69% [at 2.29 µM] (inactive).

Turning to `CC(=O)c1sc(N)c(C(=O)OC(C)C)c1C`, the AC50 was 10 µM (active). Consider `COc1ccc(-n2c(=O)c(-c3ccc(F)cc3)nc3cnc(N4CCOCC4)nc32)cc1`, for which the “activity, negative = inhibition” value was 9.27% (inactive). Regarding `O=C(NCC1CCCO1)/C(=C\c1ccco1)NC(=O)c1ccccc1` (configuration not stated), the “activity, negative = inhibition” value was -11.4% (inactive). Regarding `O=c1cc(CN2CCN(c3ccc(F)cc3)CC2)c2cc3c(cc2o1)CCCC3`, the “activity, negative = inhibition” value is -15.2% (inactive). With `CC(=O)Nc1ccc(NC(=O)c2ccccc2CC[N+](=O)[O-])cc1`, the “activity, negative = inhibition” value was -19.2% (inactive).

`C[C@H](C(=O)O)c1cccc(Oc2ccccc2)c1`: the activity, negative = inhibition is -0.647% [at 25.6 µM] (inactive). For the molecule `COCCn1c(=O)c(-c2cn(C)c3ccccc23)nc2cnc(OCc3ccccc3)nc21`, the “activity, negative = inhibition” value is 23.6% (inactive). For the molecule `C[N+](C)(C)CC[N+]1(C)Cc2c(Cl)c(Cl)c(Cl)c(Cl)c2C1`, the “activity, negative = inhibition” value was -8.79% (inactive).

Consider `O=C(/C=C/c1ccccc1)NC(NC(=S)Nc1ccc(Cl)cc1)C(Cl)(Cl)Cl` (configuration not stated), for which the AC50 was 0.562 µM (active). Take `O=C1CC(N2CCN(CCc3ccccn3)CC2)C(=O)N1c1ccc(Cl)cc1` (configuration not stated): the “activity, negative = inhibition” value is -8.6% (inactive). With `OC[C@@H]1O[C@@H](n2cnc3c(NC4CCCCC4)ncnc32)[C@@H](O)[C@H]1O`, the “activity, negative = inhibition” value was -26.3% (inactive). As to `OCc1ccc(-c2nn(Cc3ccccc3)c3ccccc23)o1`, the AC50 is 31.6 µM (active). In the case of `COC(=O)C1=C(C)OC(N)=C(C#N)C1C1CCCCC1` (configuration not stated), the AC50 was 10 µM (active). As to `CC(C)OC(=O)C(C#N)c1nc2ccccc2nc1N1CCN(Cc2ccccc2)CC1` (configuration not stated), the AC50 was 2.82 µM (active). In the case of `CCOC(=O)CCN1C(=O)[C@H]2[C@H]3[C@H](O)[C@H](O)C/C(=N/OC[C@@H](O)COCc4ccco4)[C@H]3CC[C@@H]2C1=O`, the activity, negative = inhibition was 10.4% [at 11.4 µM] (inactive). On to `N#C/C(=C\c1ccc(N2CCCC2)c([N+](=O)[O-])c1)c1nc2ccccc2[nH]1`, for which the AC50 was 2.51 µM (active). On to `O=C(CNC(=O)c1ccco1)OC(C(=O)c1ccccc1)c1ccccc1` (configuration not stated), for which the AC50 was 25.1 µM (active). On to `COC(=O)C1CSC(C(=O)OC)N1C(=O)Nc1ccccc1` (configuration not stated), for which the “activity, negative = inhibition” value is -11.8% (inactive).

For the molecule `Cc1cccc(CNc2ncncc2-c2ccc3c(c2)OCO3)c1`, the activity, negative = inhibition was -20.1% [at 2.29 µM] (inactive). As for `CC(C)(C)C(=O)[C@H]1[C@H](c2ccccc2)[C@@]2(N=C(c3ccccc3)OC2=O)C2c3ccccc3C=NN21` (some centres not stated), the AC50 is 15.8 µM (active). Still for that read-out and setting: next, `Cc1ccc(C(=O)NC(=S)NCC2CCCO2)cc1` (configuration not stated): 7.94 µM (active). Regarding `CC(C)n1c(N2CCN(C(=O)Nc3ccccc3)CC2)nc2ccccc21`, the AC50 is 6.31 µM (active). As for `N#Cc1cccc(-c2cc(NCc3ccccc3)ncn2)c1`, the activity, negative = inhibition is 10.6% [at 2.29 µM] (inactive).

For `C=C1C(=O)O[C@@H]2[C@H]3O[C@]3(C)CCC=C(C)CC[C@@H]12`, the “activity, negative = inhibition” value was 12.2% (inactive). `COC(=O)N1CCC2(CCN(C(=O)Nc3ccc(OC)cc3)CC2)CC1`: the “activity, negative = inhibition” value was -9.69% (inactive).

For `CCOC(=O)c1cc2c(C)n(-c3ccc(C)cc3)c(C)c2ccc1=O`, the AC50 was 14.1 µM (active).

For the molecule `Cc1ccc(C)c(OCCCC(C)(C)C(=O)O)c1`, the AC50 was 6.31 µM (active). As to `C=CC[N+]1(CC#CCOC(c2ccccc2)c2ccccc2)CCOCC1`, the “activity, negative = inhibition” value is -4.98% (inactive).

In the case of `Clc1cccc(C=NC=Nc2cccc(Cl)c2)c1`, the “activity, negative = inhibition” value was -9.46% (inactive).

By AC50 is commonly meant the midpoint of the concentration-response curve, whichever way the signal moves.
